Bioassay records: PubChem, The Scripps Research Institute Molecular Screening Center
Shown are actives, neighbours in structure and some others; about 3.3% of the full set was active somewhere.
rCAG binder – binders of r(CAG) RNA repeats, primary screen, biochemical, fluorescence; r(CAG) RNA repeat, TO-PRO-1 dye displacement fluorescence; inhibition, % at 3 µM; 1.3% of 370,000 active;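 active = inhibition above the plate cutoff, the mean of all test compounds on that plate plus 3 SD, cut at about 35% in these data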;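 also: 0% = DMSO alone and 100% = 100 µM mitoxantrone as full dye displacement; higher means more dye released from RNA so lower well fluorescence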
NOD2-RIPK2 inh – NOD2-RIPK2 binding disruptors in cells, primary screen, fluorescence, CHO cells, BLA complementation; CCF4 ratio; inhibition, % at 4.98 µM; 0.38% of 360,000 active; Receptor-interacting serine/threonine-protein kinase 2 (Homo sapiens), O43353; in the data active = inhibition above about 21%;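 also: 0% = vehicle only and 100% = reference blocker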
Target sequence (O43353 whole entry, looked up): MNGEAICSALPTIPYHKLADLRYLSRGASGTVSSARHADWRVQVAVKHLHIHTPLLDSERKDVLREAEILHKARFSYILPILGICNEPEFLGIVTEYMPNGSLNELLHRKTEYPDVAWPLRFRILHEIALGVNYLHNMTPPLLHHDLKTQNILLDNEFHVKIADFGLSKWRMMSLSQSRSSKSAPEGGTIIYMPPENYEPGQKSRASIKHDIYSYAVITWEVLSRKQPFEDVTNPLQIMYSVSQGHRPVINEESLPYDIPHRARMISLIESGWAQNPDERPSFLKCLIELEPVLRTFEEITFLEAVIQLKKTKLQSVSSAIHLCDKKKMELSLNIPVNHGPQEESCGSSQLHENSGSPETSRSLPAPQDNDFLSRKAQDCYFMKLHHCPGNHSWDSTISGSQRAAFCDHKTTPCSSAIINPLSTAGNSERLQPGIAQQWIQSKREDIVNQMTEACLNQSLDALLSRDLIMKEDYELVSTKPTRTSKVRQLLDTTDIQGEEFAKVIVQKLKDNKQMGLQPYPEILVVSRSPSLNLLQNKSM
ABHD5 PLIN5 PPI – ABHD5-PLIN5 interaction inhibitors, primary screen, cell lysate, split luciferase complementation, luminescence; Split G. princeps luciferase complementation, 4 h; Perilipin-5 (Homo sapiens) + 1-acylglycerol-3-phosphate O-acyltransferase ABHD5 (Homo …; inhibition, % at 4 µM; 0.78% of 360,000 active; AID 602281, 2012;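 active = inhibition above the mean inhibition across every tested compound plus 3 SD, cut at about 22% in these data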;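 also: 0% = DMSO only wells and the 100% control is not disclosed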
TLR9-MyD88 block – inhibitors of TLR9-MyD88 association in cells, primary screen, cell-based, CHO, BLA complementation, fluorescence; CCF4 FRET ratio; inhibition, % at 4.98 µM; 0.21% of 340,000 active; AID 504734, 2011;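 active = inhibition above the mean over all tested compounds plus 3 SD, cut at about 21% in these data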;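 also: 0% = DMSO only wells and 100% = clavulanate BLA inhibitor control wells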
PRMT1 inh – PRMT1 methyltransferase inhibitors, primary screen, biochemical, fluorescence polarization; recombinant PRMT1, activity-based probe fluorescence polarization; Protein arginine N-methyltransferase 1 (Homo sapiens), Q99873; AID 652257, 2013; inhibition, % at 2.79 µM; 1.3% of 370,000 active;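 active = inhibition above about 21% made by adding two undisclosed values, limit read from the data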
TLR4-MyD88 BLA – inhibitors of TLR4-MyD88 association in cells, primary screen, cell-based, HeLa CL3-4, BLA complementation, FRET ratio. HeLa CL3-4 TLR4/MyD88 BLA complementation. Toll-like receptor 4 (Homo sapiens) + Myeloid differentiation primary response protein …. AID 861, 2007. 0.18% of 200,000 active. inhibition, % at 8.4 µM; in the data active = inhibition above about 25%;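 also: 0% = vehicle and 100% = reference inhibitor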
The depositor's hits bear a star; · = not tested or not shown.

SMILES | rCAG binder | NOD2-RIPK2 inh | ABHD5 PLIN5 PPI | TLR9-MyD88 block | PRMT1 inh | TLR4-MyD88 BLA
O=C(c1ccccc1)N1Cc2cc(Br)ccc2-n2nncc2C1 | 2 | · | · | · | -1 | ·
Cc1cccc(N2C(=O)NC(=O)/C(=C\c3cccn3-c3ccc(Cl)cc3)C2=O)c1 | 15 | 15 | 30* | 9 | 12 | 13
Cc1cccc(N2C(=O)/C(=C/c3ccc(CN(CCC#N)S(C)(=O)=O)o3)C(=O)NC2=S)c1 | 66* | -4 | 0 | -5 | 41* | 0
O=[N+]([O-])c1cc(O)c(O)c([N+](=O)[O-])c1 | 2 | -7 | -2 | -3 | 32* | ·
C=C(C=O)CC1CC(O)[C@]2(C)OC3CC4OC5C[C@]6(C)O[C@]7(C)CCC8OC9C[C@]%10(C)OC%11C(C)=CC(=O)OC%11CC%10OC9C[C@@H](C)C8OC7CC6O[C@]5(C)C/C=C\C4OC3CC2O1 (some centres undefined) | · | · | · | · | -1 | ·
COc1ccc(/C=C2\C(=O)NC(=S)N(C)C2=O)cc1C | 26 | 8 | -15 | 0 | 45* | -4
O=C1NC(=O)N(c2ccc(Cl)cc2)C(=O)/C1=C\c1ccc(Sc2nc3ccccc3[nH]2)o1 | 49* | -1 | 4 | 5 | 18 | -13
COc1cc(O)c(C(=O)O)c(-c2cc(O)c(O)cc2C)c1 | 11 | -3 | 19 | 1 | 67* | ·
CC(=O)C1=C(C)OC2=C(C(=O)CCC2)[C@@]12C(=O)N(C)c1ccccc12 | 1 | · | · | · | -2 | ·
COc1ccc(N2C(=O)CC(=O)NC2=O)cc1 | 5 | -6 | 22* | 2 | 7 | 5
COC(=O)C1CC(OC(C)=O)C(=O)[C@H]2C1(C)CC[C@H]1C(=O)OC(c3ccoc3)CC12C (some centres undefined) | 3 | · | · | · | 2 | ·
COC1CC=C2CCN3CCC4=C(CC(=O)OC4)C23C1 (centres undefined) | 2 | · | · | · | -4 | ·
O=[N+]([O-])c1ccc(O)c([N+](=O)[O-])c1 | 2 | -9 | 4 | 3 | -3 | ·
COc1ccc(N2C(=O)NC(=O)/C(=C/c3cccc(OC(=O)c4cccs4)c3)C2=O)cc1Cl | 31 | · | · | · | 5 | 14
COC(=O)C1=C(c2ccc(OC(F)(F)F)cc2)C[C@@H]2CC[C@H]1N2C(=O)NCc1ccco1 | 0 | · | · | · | 1 | ·
C=CCN(CC#CCO)Cc1ccc(OC)cc1OC | 2 | · | · | · | -3 | ·
Cc1ccsc1/C=C1\C(=O)NC(=S)N(C)C1=O | 9 | 3 | 5 | -2 | 6 | ·
COc1cc(C2c3cc4c(c(O)c3CC3COC(=O)C32)OCO4)cc(OC)c1OC (centres undefined) | 1 | 13 | -4 | 2 | 1 | ·
O=C1NC(=O)C(Sc2ccccc2[N+](=O)[O-])C(=O)N1 | 5 | 0 | -4 | 5 | 57* | ·
C/C(=N\NC(=O)c1ccncc1)c1c(O)n(Cc2ccccc2)c(=O)[nH]c1=O | 12 | 0 | 7 | 1 | 0 | ·
CC1=C(C(=O)O)N2C(=O)[C@@H](NC(=O)CCCC(=O)O)[C@H]2SC1 | 1 | 1 | -8 | -7 | 23* | -11
Cc1cc(C)cc(N2C(=O)NC(=O)/C(=C/c3cccn3-c3ccc(Cl)cc3)C2=O)c1 | 7 | 1 | 2 | 5 | 3 | 4
CCn1c(O)c(C=Nc2cc(Cl)ccc2Cl)c(=O)n(CC)c1=O | -1 | -1 | 13 | 1 | 22* | 6
O=C1NC(=S)N(C2CC2)C(=O)/C1=C/c1ccc2c(c1)CCN2CCCCl | 28 | 3 | -11 | -6 | 35* | 2
CCN(CC)c1ccc(N=Cc2c(O)n(Cc3ccco3)c(=O)[nH]c2=O)cc1 | 10 | -10 | -9 | -1 | 21 | ·
SMILES | rCAG binder | NOD2-RIPK2 inh | ABHD5 PLIN5 PPI | TLR9-MyD88 block | PRMT1 inh | TLR4-MyD88 BLA
COc1cc(C2c3cc4c(cc3CC3COC(=O)C32)OCO4)cc(OC)c1OC (centres undefined) | -2 | -8 | -2 | 1 | 22* | ·
Clc1ccc(C(c2ccc(Cl)cc2)n2cc[n+](CC(OCc3ccc(Cl)cc3Cl)c3ccc(Cl)cc3Cl)c2)cc1 (centres undefined) | 16 | 21 | -4 | 28* | 3 | ·
CCCC(=O)N1c2ccc(Cl)cc2C(c2ccccc2)=NCC1C(=O)NC(C)(C)C (centres undefined) | 0 | · | · | · | -3 | ·
N#CC(C#N)=NNc1ccc(S(N)(=O)=O)cc1 | 67* | 0 | 9 | -2 | 0 | ·
CCCC[C@@H](C)C[C@@H](C)C(=O)N(C)[C@@H](CC(C)C)C(=O)N[C@H](C(=O)N(C)[C@H](C(=O)N1C[C@@H](O)C[C@H]1C(=O)N1C(=O)C=C[C@@H]1C)C(C)C)C(C)OC(C)=O (some centres undefined) | · | -7 | 43* | -15 | · | ·
Brc1ccc2c(c1)-n1nncc1CNC2 | 2 | · | · | · | -6 | ·
C/C(=N\NC(=O)c1ccccc1O)c1c(O)n(Cc2ccccc2)c(=O)[nH]c1=O | 86* | -9 | -2 | -2 | 3 | ·
CN1C[C@H](O)[C@H]2C[C@@H]1c1ccccc1O2 | 0 | · | · | · | -1 | ·
CC(C)C(C(=O)NC(C)(C)C)N1C(=O)CN=C(c2ccccc2)c2ccccc21 (centres undefined) | 3 | · | · | · | 1 | ·
O=C(NC(CCC(O)CO)P(=O)(Oc1ccccc1)Oc1ccccc1)OCc1ccccc1 (centres undefined) | -3 | · | · | · | -3 | ·
CCN(CCO)c1ccc(N=Cc2c(O)n(C)c(=S)[nH]c2=O)cc1 | -1 | -8 | -3 | · | 21* | ·
CC(C)CNC(=O)c1c(N)n(Cc2ccco2)c2nc3ccccc3nc12 | 28 | -12 | 22 | -31 | 40* | -20
Cc1ccc(N2C(=O)NC(=O)/C(=C/c3ccc(-c4ccc(C(=O)O)c(Cl)c4)o3)C2=O)cc1 | 18 | 7 | 22* | 0 | 12 | -2
Cc1ccc(N2C(=O)NC(=O)/C(=C/c3ccc(OC(=O)c4cccs4)cc3)C2=O)cc1 | 2 | -3 | 34* | 2 | 10 | 4
CN1CCN(c2ccc([N+](=O)[O-])c3no[n+]([O-])c23)CC1 | -207 | 6 | 0 | 16 | 112* | ·
C[C@]12CC[C@@H]3c4ccc(O)c(O)c4CC[C@H]3[C@@H]1CC[C@@H]2O | 17 | -5 | 6 | -3 | 35* | ·
C[C@]12CC[C@H]3[C@@H](CCC4=CC(=O)CC[C@@H]43)[C@@H]1CC[C@@H]2O | 0 | -14 | 9 | -14 | 5 | ·
CC1CCN(S(=O)(=O)c2ccc(NN=C(C#N)C#N)cc2)CC1 | · | · | · | · | · | 11
